In PubChem BioAssay AID1835 (Johns Hopkins Ion Channel Center, 2009) one finds activity increase over dofetilide control, less the hit threshold data, which are given here for 54 compounds.

The whole screen tested about 2,400 compounds, of which about 750 (31%) were called active.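 The calls were made as follows: active = median signal gain over dofetilide-blocked control wells reaching their mean plus 3 SD, so readout 1 at least 0; inactive = the rest.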 Some of the results follow.

In this assay the target is Voltage-gated inwardly rectifying potassium channel KCNH2 (Homo sapiens) (UniProt Q12809). Put plainly: hERG protection against dofetilide inhibition, confirmation, cell-based, thallium flux, duplicate retest, dofetilide IC70 (AID 1835). The settings on record: hERG cell line, FluxOR thallium flux, dofetilide-blocked; at 10 µM; hits give high values. In general terms: The hERG channel carries a current that helps repolarise heart muscle cells.
Sequence of Voltage-gated inwardly rectifying potassium channel KCNH2 (Homo sapiens) (Q12809 whole entry, looked up): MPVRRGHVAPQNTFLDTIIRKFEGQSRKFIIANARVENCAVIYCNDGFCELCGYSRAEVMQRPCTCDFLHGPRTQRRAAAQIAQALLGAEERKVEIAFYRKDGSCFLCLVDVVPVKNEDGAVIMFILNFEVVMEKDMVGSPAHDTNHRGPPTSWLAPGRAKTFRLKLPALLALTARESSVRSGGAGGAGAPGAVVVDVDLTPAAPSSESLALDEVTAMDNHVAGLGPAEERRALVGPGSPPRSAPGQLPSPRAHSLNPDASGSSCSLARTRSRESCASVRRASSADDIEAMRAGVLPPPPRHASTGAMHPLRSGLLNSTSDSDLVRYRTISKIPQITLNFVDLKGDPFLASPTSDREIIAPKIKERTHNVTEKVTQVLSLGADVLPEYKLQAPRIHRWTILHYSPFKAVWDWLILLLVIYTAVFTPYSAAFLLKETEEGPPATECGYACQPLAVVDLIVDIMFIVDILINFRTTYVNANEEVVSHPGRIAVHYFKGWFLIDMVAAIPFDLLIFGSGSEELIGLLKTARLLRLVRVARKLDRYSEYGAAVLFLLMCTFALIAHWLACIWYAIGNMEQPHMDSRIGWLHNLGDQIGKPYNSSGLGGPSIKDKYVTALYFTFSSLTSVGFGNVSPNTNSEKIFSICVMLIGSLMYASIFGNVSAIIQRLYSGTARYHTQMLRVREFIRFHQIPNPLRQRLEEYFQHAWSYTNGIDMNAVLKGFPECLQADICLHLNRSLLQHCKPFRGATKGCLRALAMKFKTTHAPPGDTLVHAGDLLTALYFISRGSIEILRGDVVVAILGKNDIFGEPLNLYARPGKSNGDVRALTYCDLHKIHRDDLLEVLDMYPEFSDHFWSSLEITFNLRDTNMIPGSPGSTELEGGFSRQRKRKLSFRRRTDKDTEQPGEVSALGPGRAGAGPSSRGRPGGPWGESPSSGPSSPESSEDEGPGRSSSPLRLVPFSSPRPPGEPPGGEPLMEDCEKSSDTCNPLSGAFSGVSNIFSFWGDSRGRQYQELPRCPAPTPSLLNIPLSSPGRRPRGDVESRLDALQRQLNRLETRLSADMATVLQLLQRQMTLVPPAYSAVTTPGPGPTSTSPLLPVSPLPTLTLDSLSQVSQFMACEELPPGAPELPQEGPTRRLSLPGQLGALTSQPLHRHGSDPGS
With `CCc1nnc(NC(=O)CCC(=O)N2CCN(C3CCCCC3)CC2)s1`, the activity increase over dofetilide control, less the hit threshold is -22% (inactive).
Take `Cc1nonc1CN(C)C(=O)c1ccc(OC2CCN(Cc3ccccn3)CC2)cc1`: the activity increase over dofetilide control, less the hit threshold was 3% (active).
In the case of `OC(CNCC(c1ccc(Cl)cc1Cl)c1c[nH]c2ccccc12)c1ccccc1` (centres undefined), the activity increase over dofetilide control, less the hit threshold is -48% (inactive).
With `CCOC(=O)c1ccc(NC(=O)Cn2nnc(-c3ccccc3)n2)cc1` the figure was -19% (inactive); with `O=c1c2ccccc2nc(-c2ccc(Cl)c(Cl)c2)n1O`, 36% (active).
The result for `COc1ccc([N+](=O)[O-])cc1N(CC(=O)NCc1ccco1)S(C)(=O)=O` reads -21% (inactive).
The result for `CCN1CCN(CCNC(=O)CCCn2nc(C)c3c(C)n(-c4ccc(C)cc4)nc3c2=O)CC1` reads -8% (inactive); that for `Nc1ncnc(NC2CCS(=O)(=O)C2)c1[N+](=O)[O-]` (centres undefined), -12% (inactive); that for `CN1CCN(C(=S)NC(=O)c2ccc(C(C)(C)C)cc2)CC1`, -15% (inactive).
With `CCOC(=O)C1=NN(C(=O)c2ccc(C)cc2)C(O)(c2ccc(Cl)cc2)C1` (centres undefined), the activity increase over dofetilide control, less the hit threshold was 100% (active).
With `CCOC(=O)CN1N=C(/C=C/c2ccc(OC)cc2)CCC1=O` the figure was -25% (inactive); with `CC(C)OC(=O)N(C)c1ccc(C(O)(C(F)(F)F)C(F)(F)F)cc1`, -8% (inactive).
Take `CC(C)(C)C1(O)CC(C(F)(F)F)=NN1C(=O)Cc1ccc([N+](=O)[O-])cc1` (centres undefined): the activity increase over dofetilide control, less the hit threshold is -19% (inactive).
For the compound `COc1cc(OC)cc(C(=O)NC(=S)Nc2ccc(NC(=O)c3ccco3)cc2)c1`, the activity increase over dofetilide control, less the hit threshold was -15% (inactive).
The result for `CCCn1c(=S)[nH]c2ccc(C(F)(F)F)cc21` reads -3% (inactive); that for `Cc1sc2nc[nH]c(=S)c2c1-c1ccccc1`, 36% (active).
With `CCCN1CCC(NC(=O)CC2C(=O)NCCN2Cc2cccc(OC)c2)CC1` (centres undefined) the figure was -6% (inactive).
The result for `Cn1c(O)c(N=Nc2nc(-c3ccccc3)cs2)c2ccccc21` reads 65% (active).
As for `COc1ccc(C(=O)CC(=O)C(=O)Nc2ccccc2C(F)(F)F)cc1`, the activity increase over dofetilide control, less the hit threshold is 13% (active).
The result for `CCOC(=O)c1c(N2C(=O)Nc3ccccc3N2O)n[nH]c1-c1cccc(Cl)c1` reads -4% (inactive); that for `COc1ccc(OCC(=O)NNC(=O)C(=O)Nc2cc(OC)ccc2OC)cc1`, 8% (active); that for `Cc1ccc(-c2nc3ccccc3c(=O)n2O)cc1`, 14% (active).
With `O=C(NC(=S)NNC(=O)c1cccs1)c1ccc(Br)o1` the figure was -23% (inactive).
On to `CCc1nccn1S(=O)(=O)c1ccc2ccc(C)cc2c1`, for which the activity increase over dofetilide control, less the hit threshold was -15% (inactive).
With `COC(=O)c1ccc(NC(=S)NC(=O)c2cc(-c3ccccc3)nc3ccccc23)cc1` the figure was 11% (active).
With `O=C(Nc1ccccc1C(=O)O)c1cccc(NC(=O)c2ccccc2Br)c1` the figure was -5% (inactive); with `Cc1ccc(OCC(=O)Nn2cnc3ccccc32)cc1`, -11% (inactive); with `O=C(COc1ccccc1)Nc1nnc(-c2ccc(Cl)s2)o1`, -9% (inactive).
The result for `Cc1ccc(N=C2NC(=O)/C(=C/c3cccs3)S2)cc1C` reads 0% (inactive); that for `CC1CCC(N2CCN(C(=O)c3ccccc3F)CC2)CC1` (centres undefined), -6% (inactive).
As for `CC(=O)c1n[nH]nc1NC(=O)c1ccccc1`, the activity increase over dofetilide control, less the hit threshold is -1% (inactive).
With `Cc1nnc2c(SC(C)C)nc3ccccc3n12` the figure was -19% (inactive).
Consider `CC(C)C(O)(C#CCN1CCCC1)c1ccccc1` (centres undefined), for which the activity increase over dofetilide control, less the hit threshold is -16% (inactive).
With `COc1ccc(CCNC(=O)c2cc3ccccc3oc2=O)cc1` the figure was -8% (inactive); with `CCOC(=O)c1sc2nc(C)nc(SCC(=O)N(C)C3CCS(=O)(=O)C3)c2c1C` (centres undefined), -6% (inactive).
With `COc1ccc(/C=C/C(=O)NC(=S)NNC(=O)c2cccs2)cc1` the figure was -24% (inactive); with `C/C(=N\NC(N)=S)c1cccnc1`, -8% (inactive); with `COc1ccccc1C(=O)NC(=S)NNC(=O)c1sc2ccccc2c1Cl`, -18% (inactive).
With `Cc1c(Cl)c([N+](=O)[O-])nn1CC(=O)NCC(C)C` the figure was -20% (inactive); with `Cc1ccc(-c2csc3nc[nH]c(=S)c23)cc1`, 45% (active).
In the case of `O=C(NCc1ccco1)c1ccc(OCC2CCCO2)cc1` (centres undefined), the activity increase over dofetilide control, less the hit threshold was -22% (inactive).
The result for `CCCCCCn1c(-c2cccs2)n[nH]c1=S` reads -8% (inactive); that for `O=C(Nc1ncc(Br)s1)C(Cc1ccccc1)n1cccc1` (centres undefined), 22% (active); that for `COc1ccc(NC(=O)c2ccc(NC3=NC4CS(=O)(=O)CC4S3)cc2)cc1` (centres undefined), -17% (inactive).
As to `O=C(N/N=C/c1ccc(-c2ccccc2)o1)c1ccccc1O`, the activity increase over dofetilide control, less the hit threshold was -1% (inactive).
With `COc1ccc(C(=O)NNC(=O)C(=O)Nc2ccc(C)cc2)cc1` the figure was 30% (active).
The result for `COc1ccc(OC)c(NC(=O)C(=S)NC2CCCCC2)c1` reads -2% (inactive).
The result for `Cc1ccc(NC(=O)c2cc(-c3ccc4c(c3)OCO4)on2)cc1` reads -6% (inactive); that for `Cc1cccc(NC(=S)N/N=C2/CCCCc3ccccc32)c1`, -11% (inactive); that for `O=C(NCC1CCCCC1)c1cccnc1Cl`, -14% (inactive).
As for `CC(=O)Oc1c(-c2ccc(Br)o2)oc2ccccc2c1=O`, the activity increase over dofetilide control, less the hit threshold is 66% (active).
With `N=C1S/C(=C\c2ccc(-c3cccc(Cl)c3)o2)C(=O)N1c1nccs1` the figure was 50% (active).
The result for `Nc1nc(O)c(N=Nc2ccc(S(N)(=O)=O)cc2)c(=O)[nH]1` reads 6% (active); that for `COc1cccc2sc(Nc3nnc(-c4ccccc4Cl)o3)nc12`, 16% (active).
